Test results reported in PubChem BioAssay (NCI).
Compounds without any hit were thinned out: in the full panel of roughly 79,000, 15% have a hit. Values without a mark were called inactive. Calls of active or inactive are those of the source. Cut-off read from the data, not from the text of the source: active = growth inhibition above about 70%; inactive = the rest.

Experiments:
[1] = NCI Yeast Anticancer Drug Screen. Data for the wt1 strain (AID 149);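 note: 0% = growth of vehicle-treated wt1 cultures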; settings: S. cerevisiae wt1 strain (SPY 50644) growth inhibition, hits give high values
Procedure, shortened: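 Yeast wt1 strain exposed to compounds; growth inhibition measured relative to vehicle-treated controls.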

[2] = NCI Yeast Anticancer Drug Screen. Data for the rad50EPP+ strain (AID 151);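 note: 0% = growth of vehicle-treated control cultures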; settings: S. cerevisiae rad50 mutant strain, hits give high values
Procedure, shortened: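 Read-out is yeast growth inhibition relative to vehicle; cells used were the rad50EPP+ strain.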

[3] = NCI Yeast Anticancer Drug Screen. Data for the mgt1 strain (AID 153); settings: S. cerevisiae mgt1 mutant growth inhibition, hits give high values
Procedure, shortened: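 Measured: inhibition of mgt1 yeast growth by compound, normalized to vehicle-treated cultures.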

[4] = NCI Yeast Anticancer Drug Screen. Data for the rad50 strain (AID 155);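 note: 0% = growth of vehicle-only cultures of the same strain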; settings: S. cerevisiae rad50 strain growth inhibition, hits give high values
Procedure, shortened: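 Yeast carrying a defined DNA repair defect were exposed to test compounds, and growth was compared with vehicle-treated controls to give percent inhibition.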

[5] = NCI Yeast Anticancer Drug Screen. Data for the mec2-1 strain (AID 157); settings: S. cerevisiae mec2-1 strain, hits give high values
Procedure, shortened: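 Using mec2-1 yeast: add compound, measure growth, express inhibition versus vehicle-treated cultures.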

[6] = NCI Yeast Anticancer Drug Screen. Data for the sgs1 mgt1 strain (AID 161);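 note: 0% = growth of cultures given vehicle only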; settings: S. cerevisiae sgs1 mgt1 strain, hits give high values
Procedure, shortened: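 Compounds are added to genetically altered yeast, and growth is compared with cultures given vehicle alone to give percent inhibition.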

[7] = NCI Yeast Anticancer Drug Screen. Data for the CLN2oe strain (AID 163);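 note: 0% = growth of vehicle-only control cultures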; settings: S. cerevisiae CLN2oe strain, hits give high values
Procedure, shortened: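 Whole-cell yeast growth assay. A strain engineered for altered cell-cycle control received compound, and inhibition relative to vehicle-treated cultures was recorded.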

[8] = NCI Yeast Anticancer Drug Screen. Data for the cln2 rad14 strain (AID 165);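 note: 0% = growth equal to vehicle treated cultures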; settings: S. cerevisiae cln2 rad14 strain, hits give high values
Procedure, shortened: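 Yeast strain cln2 rad14, bearing defects in cell cycle control and DNA repair, serves as the test system; values reflect growth inhibition compared with vehicle.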

[9] = NCI Yeast Anticancer Drug Screen. Data for the bub3 strain (AID 167); settings: S. cerevisiae bub3 mutant strain, hits give high values
Procedure, shortened: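 Compounds were applied to a genetically altered yeast strain carrying a cell-cycle control defect. Growth inhibition was scored against vehicle-treated controls.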

[10] = NCI Yeast Anticancer Drug Screen. Data for the wt2 strain (AID 169);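 note: 0% = growth of vehicle-treated yeast cultures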; settings: S. cerevisiae wt2 strain growth inhibition, hits give high values
Procedure, shortened: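 Treated yeast vs. vehicle-treated yeast: growth inhibition determined.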

[11] = NCI Yeast Anticancer Drug Screen. Data for the mlh1 strain (AID 171);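 note: 0% = growth of vehicle-treated control cultures of the same strain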; settings: S. cerevisiae mlh1 strain growth inhibition, hits give high values
Procedure, shortened: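 A yeast strain with a defined genetic lesion serves as the test organism. Cultures receive compound or vehicle, and growth is measured.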

[12] = NCI Yeast Anticancer Drug Screen. Data for the sgs1 strain (AID 173);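 note: 0% = growth of vehicle-only control cultures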; settings: S. cerevisiae sgs1 mutant, hits give high values
Procedure, shortened: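 A genetically defined yeast mutant is incubated with the test compound, and its growth is compared to that of the same strain given vehicle.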

[13] = NCI Yeast Anticancer Drug Screen. Data for the mlh1 rad18 strain (AID 175); settings: S. cerevisiae mlh1 rad18 strain growth inhibition, hits give high values
Procedure, shortened: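 Steps: expose repair-defective yeast to compound; measure growth; express inhibition against vehicle-treated controls.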

[14] = NCI Yeast Anticancer Drug Screen. Data for the rad14 strain (AID 159);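 note: 0% = growth of vehicle-treated control cultures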; settings: S. cerevisiae rad14 strain growth inhibition, hits give high values
Procedure, shortened: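 Yeast cells carrying a defined DNA-repair defect were exposed to compounds, and growth inhibition was calculated relative to vehicle-treated control cultures.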

[15] = NCI Yeast Anticancer Drug Screen. Data for the rad18 strain (AID 177); settings: S. cerevisiae rad18 mutant growth inhibition, hits give high values
Procedure, shortened: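 Measured value is growth inhibition of a yeast strain bearing a DNA repair alteration, referenced to vehicle-treated cells.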

[16] = at 5.0 µM (retest, dose inferred, filed as 0.5)
[17] = at 50.0 µM (retest, dose inferred, filed as 5.0)

Work on CCCCCC/C(C)=N/Nc1ccc([N+](=O)[O-])cc1[N+](=O)[O-] yielded a growth inhibition ([1]; at 1.2 µM) of 8%, a growth inhibition ([1]; at 3.7 µM) of 1% and a growth inhibition ([1]; at 11.0 µM) of 4%. The growth inhibition ([1]; at 33.0 µM) was -7%, the growth inhibition ([1]; at 100.0 µM) was -13% and the growth inhibition ([2]; at 1.2 µM) was -7%. The growth inhibition ([2]; at 3.7 µM) was -21%, the growth inhibition ([2]; at 11.0 µM) was 14% and the growth inhibition ([2]; at 33.0 µM) was 22%. It also gave a growth inhibition ([2]; at 100.0 µM) of 23%, a growth inhibition ([3]; at 1.2 µM) of -3% and a growth inhibition ([3]; at 3.7 µM) of -9%. It also gave a growth inhibition ([3]; at 11.0 µM) of -5%, a growth inhibition ([3]; at 33.0 µM) of -11% and a growth inhibition ([3]; at 100.0 µM) of -12%. It also gave a growth inhibition ([4]; at 1.2 µM) of -18%, a growth inhibition ([4]; at 3.7 µM) of -18% and a growth inhibition [4, 16] of -3%. It also gave a growth inhibition ([4]; at 11.0 µM) of -18%, a growth inhibition ([4]; at 33.0 µM) of -32% and a growth inhibition [4, 17] of 21%. The growth inhibition ([4]; at 50.0 µM) was -0.35%, the growth inhibition ([4]; at 100.0 µM) was 14% and the growth inhibition ([5]; at 1.2 µM) was -3%. For the same molecule, the growth inhibition ([5]; at 3.7 µM) was -4%, the growth inhibition [5, 16] was 1% and the growth inhibition ([5]; at 11.0 µM) was -3%. The growth inhibition ([5]; at 33.0 µM) was -9%, the growth inhibition [5, 17] was 43% and the growth inhibition ([5]; at 50.0 µM) was -9.7%. The growth inhibition ([5]; at 100.0 µM) was -8%, the growth inhibition [6, 16] was 3% and the growth inhibition [6, 17] was 15%. The growth inhibition ([6]; at 50.0 µM) was -5.7%, the growth inhibition ([7]; at 1.2 µM) was -11% and the growth inhibition ([7]; at 3.7 µM) was -10%. The growth inhibition ([7]; at 11.0 µM) was -14%, the growth inhibition ([7]; at 33.0 µM) was -18% and the growth inhibition ([7]; at 100.0 µM) was -19%. The growth inhibition [8, 16] was -4%, the growth inhibition [8, 17] was 77% (active) and the growth inhibition ([8]; at 50.0 µM) was 30.9%. It also gave a growth inhibition ([9]; at 1.2 µM) of -8%, a growth inhibition ([9]; at 3.7 µM) of -4% and a growth inhibition [9, 16] of 7%. For the same molecule, the growth inhibition ([9]; at 11.0 µM) was -8%, the growth inhibition ([9]; at 33.0 µM) was -13% and the growth inhibition [9, 17] was 91% (active). It also gave a growth inhibition ([9]; at 50.0 µM) of 20.1%, a growth inhibition ([9]; at 100.0 µM) of -12% and a growth inhibition ([10]; at 1.2 µM) of -13%. The growth inhibition ([10]; at 3.7 µM) was -4%, the growth inhibition ([10]; at 11.0 µM) was 5% and the growth inhibition ([10]; at 33.0 µM) was 8%. It also gave a growth inhibition ([10]; at 100.0 µM) of 29%, a growth inhibition ([11]; at 1.2 µM) of -13% and a growth inhibition ([11]; at 3.7 µM) of -8%. For the same molecule, the growth inhibition ([11]; at 11.0 µM) was -8%, the growth inhibition ([11]; at 33.0 µM) was -11% and the growth inhibition ([11]; at 100.0 µM) was -18%. The growth inhibition ([12]; at 1.2 µM) was -14%, the growth inhibition ([12]; at 3.7 µM) was -8% and the growth inhibition ([12]; at 11.0 µM) was 8%. For the same molecule, the growth inhibition ([12]; at 33.0 µM) was 3%, the growth inhibition ([12]; at 100.0 µM) was 29% and the growth inhibition [13, 16] was -6%. It also gave a growth inhibition [13, 17] of 58% and a growth inhibition ([13]; at 50.0 µM) of -0.8%.

Work on CC(=O)O/N=C/c1c2ccccc2cc2ccccc12 yielded a growth inhibition ([1]; at 1.2 µM) of -1%, a growth inhibition ([1]; at 3.7 µM) of 2% and a growth inhibition ([1]; at 11.0 µM) of 0%. For the same molecule, the growth inhibition ([1]; at 33.0 µM) was 3%, the growth inhibition ([1]; at 100.0 µM) was 10% and the growth inhibition ([2]; at 1.2 µM) was 14%. For the same molecule, the growth inhibition ([2]; at 3.7 µM) was 24%, the growth inhibition ([2]; at 11.0 µM) was 44% and the growth inhibition ([2]; at 33.0 µM) was 64%. It also gave a growth inhibition ([2]; at 100.0 µM) of 66%, a growth inhibition ([3]; at 1.2 µM) of -4% and a growth inhibition ([3]; at 3.7 µM) of -3%. The growth inhibition ([3]; at 11.0 µM) was -1%, the growth inhibition ([3]; at 33.0 µM) was 9% and the growth inhibition ([3]; at 100.0 µM) was 20%. For the same molecule, the growth inhibition ([4]; at 1.2 µM) was 0%, the growth inhibition ([4]; at 3.7 µM) was 1% and the growth inhibition [4, 16] was 55%. The growth inhibition ([4]; at 11.0 µM) was 5%, the growth inhibition ([4]; at 33.0 µM) was 20% and the growth inhibition [4, 17] was 90% (active). It also gave a growth inhibition ([4]; at 50.0 µM) of 15.2%, a growth inhibition ([4]; at 100.0 µM) of 62% and a growth inhibition ([5]; at 1.2 µM) of -3%. It also gave a growth inhibition ([5]; at 3.7 µM) of 2%, a growth inhibition [5, 16] of 4% and a growth inhibition ([5]; at 11.0 µM) of 7%. The growth inhibition ([5]; at 33.0 µM) was 20%, the growth inhibition [5, 17] was 18% and the growth inhibition ([5]; at 50.0 µM) was 8.65%. It also gave a growth inhibition ([5]; at 100.0 µM) of 26%, a growth inhibition ([14]; at 1.2 µM) of -2% and a growth inhibition ([14]; at 3.7 µM) of 0%. For the same molecule, the growth inhibition ([14]; at 11.0 µM) was 5%, the growth inhibition ([14]; at 33.0 µM) was 23% and the growth inhibition ([14]; at 100.0 µM) was 78% (active). The growth inhibition [6, 16] was 30%, the growth inhibition [6, 17] was 88% (active) and the growth inhibition ([6]; at 50.0 µM) was 63.6%. For the same molecule, the growth inhibition ([7]; at 1.2 µM) was -10%, the growth inhibition ([7]; at 3.7 µM) was -20% and the growth inhibition ([7]; at 11.0 µM) was -13%. The growth inhibition ([7]; at 33.0 µM) was -6%, the growth inhibition ([7]; at 100.0 µM) was -6% and the growth inhibition [8, 16] was 15%. It also gave a growth inhibition [8, 17] of 40%, a growth inhibition ([8]; at 50.0 µM) of -47.8% and a growth inhibition ([9]; at 1.2 µM) of 9%. For the same molecule, the growth inhibition ([9]; at 3.7 µM) was 12%, the growth inhibition [9, 16] was 58% and the growth inhibition ([9]; at 11.0 µM) was 26%. The growth inhibition ([9]; at 33.0 µM) was 47%, the growth inhibition [9, 17] was 84% (active) and the growth inhibition ([9]; at 50.0 µM) was 43.1%. For the same molecule, the growth inhibition ([9]; at 100.0 µM) was 63%, the growth inhibition ([11]; at 1.2 µM) was 1% and the growth inhibition ([11]; at 3.7 µM) was -1%. The growth inhibition ([11]; at 11.0 µM) was 1%, the growth inhibition ([11]; at 33.0 µM) was 17% and the growth inhibition ([11]; at 100.0 µM) was 52%. It also gave a growth inhibition ([12]; at 1.2 µM) of -1%, a growth inhibition ([12]; at 3.7 µM) of -1% and a growth inhibition ([12]; at 11.0 µM) of 3%. The growth inhibition ([12]; at 33.0 µM) was 29%, the growth inhibition ([12]; at 100.0 µM) was 58% and the growth inhibition [13, 16] was 80% (active). The growth inhibition [13, 17] was 92% (active), the growth inhibition ([13]; at 50.0 µM) was 33% and the growth inhibition ([15]; at 1.2 µM) was 0%. The growth inhibition ([15]; at 3.7 µM) was -1%, the growth inhibition ([15]; at 11.0 µM) was 11% and the growth inhibition ([15]; at 33.0 µM) was 54%. The growth inhibition ([15]; at 100.0 µM) was 83% (active).
